Records with an inconclusive call do not appear. The source made the active and inactive calls. Calls follow the shape of the dose curve; as a rule, active = well fitted cell-killing curve with a large enough effect; inconclusive = small, poorly fitted or top-dose-only effect, or effect the other way; inactive = flat fitted curve, though single readings scatter.
Legend:
Assay in all cases: Primary qHTS to identify gynecologic anti-cancer compounds using libraries of approved drugs and bioactive compounds (AID 1345084); also: nearly all actives have a fitted effect of over 55% in size
[1] = system: C33A; settings: Gynecologic cancer cell panel viability, ATPlite luminescence, 48 h; series mostly up to 57.5 µM
Procedure, shortened: (§1)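 Five-concentration response, 48 h; readout is ATP-driven luciferase luminescence.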

[2] = system: CASKI; settings: Gynecologic cancer cell panel viability, ATPlite luminescence, 48 h; series mostly up to 57.5 µM
Procedure, shortened: as §1

[3] = system: Es-2; settings: Gynecologic cancer cell panel viability, ATPlite luminescence, 48 h; series mostly up to 57.5 µM
Procedure, shortened: as §1

[4] = system: HeLa; settings: Gynecologic cancer cell panel viability, ATPlite luminescence, 48 h; series mostly up to 57.5 µM
Procedure, shortened: as §1

[5] = system: Hek293T; settings: Gynecologic cancer cell panel viability, ATPlite luminescence, 48 h, control line for the selectivity index; series mostly up to 57.5 µM
Procedure, shortened: as §1

[6] = system: JEG-3; settings: Gynecologic cancer cell panel viability, ATPlite luminescence, 48 h; series mostly up to 57.5 µM
Procedure, shortened: as §1

[7] = system: OV90; settings: Gynecologic cancer cell panel viability, ATPlite luminescence, 48 h; series mostly up to 57.5 µM
Procedure, shortened: as §1

[8] = system: PA-1; settings: Gynecologic cancer cell panel viability, ATPlite luminescence, 48 h; series mostly up to 57.5 µM
Procedure, shortened: as §1

[9] = system: SKOV3; settings: Gynecologic cancer cell panel viability, ATPlite luminescence, 48 h; series mostly up to 57.5 µM
Procedure, shortened: as §1

[10] = system: Tov-21-G; settings: Gynecologic cancer cell panel viability, ATPlite luminescence, 48 h; series mostly up to 57.5 µM
Procedure, shortened: as §1

[11] = system: Tov112D; settings: Gynecologic cancer cell panel viability, ATPlite luminescence, 48 h; series mostly up to 57.5 µM
Procedure, shortened: as §1

Measured: Potency

CC1=C(/C=C/C(C)=C\C=C\C(C)=C/C(=O)O)C(C)(C)CCC1
inactive: all assays above

O=C1NC(=O)C(c2cn(-c3ccccc3)nc2-c2ccc(F)cc2)N1 (stereo not given)
inactive: all assays above

C[C@@H]1C(=O)O[C@H]2C[C@]34[C@H]5C[C@@H](C(C)(C)C)[C@]36[C@@H](OC(=O)[C@H]6O)O[C@]4(C(=O)O5)[C@]21O
inactive: all assays above

COC(=O)c1c(C)cc(OC(=O)c2c(C)cc(OC)cc2OC)cc1O[C@@H]1O[C@H](CO)[C@@H](O)[C@H](O)[C@H]1O
inactive: all assays above

CC(C)S(=O)(=O)N[C@H]1CCOC[C@@H]1c1ccc(-c2ccc(C#N)s2)cc1
inactive: all assays above

CC(C)(O)C1CCC(C)(C2CCC3(C)C4CCC5C(C)(C(=O)OC6OC(CO)C(O)C(O)C6O)C(O)CC(O)C56CC46CCC23C)O1 (stereo not given)
inactive: all assays above

CC(C)=CC/C=C(\C)[C@H]1CC[C@]2(C)[C@@H]1[C@H](O)C[C@@H]1[C@@]3(C)CC[C@H](O)C(C)(C)[C@@H]3[C@@H](O[C@@H]3O[C@H](CO)[C@@H](O)[C@H](O)[C@H]3O)C[C@]12C
inactive: all assays above

COC(=O)C1=CO[C@@H](O)C2C(CO)=CCC12 (stereo not given in full)
inactive: all assays above

COc1cc(C(=O)OC[C@H]2O[C@@H](Oc3ccccc3/C=C/C(=O)O)[C@H](O)[C@@H](O)[C@@H]2O)cc(OC)c1OC
inactive: all assays above

OC/C=C/C=C/[C@H]1Cc2cc(O)cc(O)c2O1
inactive: all assays above

CCc1c(-c2ccccc2)c(-c2ccccc2)nn1-c1ccccc1-c1cccc(OCC(=O)O)c1
inactive: all assays above

C/C1=C\CCC(C)CCO[C@@H]2O[C@H](CO[C@@H]3OC[C@H](O)[C@H](O)[C@H]3OC1=O)[C@@H](O)[C@H](O)[C@H]2O (stereo not given in full)
inactive: all assays above

C=C1C(OC(=O)/C(C)=C\C)[C@@]23CCC4[C@@](C)(CCC[C@@]4(C)C(=O)O)C2CC[C@H]1C3OC(C)=O (stereo not given in full)
inactive: all assays above

COc1c2c(c(C)c3c1C(=O)OC3)OC1(C)CC(O)C34OC(OC)(CC(OC(C)=O)C3(C)C1C2)OC4(C)C (stereo not given)
inactive: all assays above

Cc1cc(OCc2nc(-c3ccccc3Cl)cs2)ccc1OCC(=O)O
inactive: all assays above

From PubChem BioAssay (NCATS)
